{"source": "PubChem BioAssay AID1347076", "about": "(National Center for Advancing Translational Sciences (NCATS), 2019)", "note": "Screen size: about 400,000 compounds; about 13,000 (3.2%) were called active. About 18% were inconclusive and are not listed. Calls follow the shape of the dose curve; as a rule, active = well fitted cell-killing curve with a large enough effect; inconclusive = small, poorly fitted or top-dose-only effect, or effect the other way; inactive = flat fitted curve, though single readings scatter. Many of the other results were omitted from the sample, so actives are more common in it than they were."}
{"experiment": "qHTS assay for MDR1-selective chemotherapeutics: Primary screen using the drug-selected MDR subline cells KB-V1; also: nearly all actives have a fitted effect of over 60% in size; also: potency is read from the fitted curve at half-maximal effect; as to activity change, negative = cytotoxicity: % is scaled to controls: 0 for no effect and ±100 for the full control effect", "details": "KB-V1 MDR cells viability, CellTiter-Glo, 72 h; series mostly up to 46.1 µM; activity change, negative = cytotoxicity: at the top concentration", "method_in_brief": "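Cells of the MDR subline KB-V1 are plated, dosed with compound at multiple concentrations, and incubated 72 h at 37 degrees C; CellTiter-Glo is then added and luminescence read after 10 min.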"}
{"compound": "CS(=O)(=O)N1CCN(c2ccc(C(=O)NC3C4CC5CC(C4)CC3C5)cc2[N+](=O)[O-])CC1", "note": "(centres undefined)", "Potency": "11.6 µM (active)"}
{"compound": "Cc1ccc(CN(C)CC(=O)Nc2cccc([N+](=O)[O-])c2)o1", "activity change, negative = cytotoxicity": "0% (inactive)"}
{"compound": "Cc1ccc(-c2nc3c(C)cc(Br)cn3c2Cc2ccccc2)cc1", "activity change, negative = cytotoxicity": "-18.7% (inactive)"}
{"compound": "COc1ccc(CCNC(=O)COC(=O)Cc2ccccc2F)cc1", "activity change, negative = cytotoxicity": "0% (inactive)"}
{"compound": "O=C(CCSc1ccccc1)N1CCN(c2ccccc2F)CC1", "activity change, negative = cytotoxicity": "-18.4% (inactive)"}
{"compound": "O=NN(CCCl)C(=O)NCCc1cccc[n+]1[O-]", "activity change, negative = cytotoxicity": "18.4% (inactive)"}
{"compound": "CCOc1cc(-c2nnc(SCC(=O)NC3CCCCC3)nc2-c2ccc(OC)c(OCC)c2)ccc1OC", "activity change, negative = cytotoxicity": "2.67% (inactive)"}
{"compound": "COCCCNc1ccn2nc(-c3ccc(CC(C)C)cc3)cc2n1", "activity change, negative = cytotoxicity": "-15% (inactive)"}
{"compound": "COc1ccc(C(CCNCc2ccccc2F)c2ccc(F)cc2)cc1", "note": "(centres undefined)", "Potency": "14.6 µM (active)"}
{"compound": "O=C(c1ccco1)N(Cc1cccs1)c1ccc(O)cc1", "activity change, negative = cytotoxicity": "-11.9% (inactive)"}
{"compound": "O=C(N/N=C\\c1ccc(Br)cc1)c1ccc(Cn2cccn2)o1", "Potency": "11.6 µM (active)"}
{"compound": "COc1ccc(OC)c(CNC(=O)C2CCCN(c3nc4ccccc4o3)C2)c1", "note": "(centres undefined)", "activity change, negative = cytotoxicity": "-14.5% (inactive)"}
{"compound": "CC1(C(=O)NCc2ccccc2)CSCC(=O)N1CCCN1CCOCC1", "note": "(centres undefined)", "activity change, negative = cytotoxicity": "-3.51% (inactive)"}
{"compound": "C=CCNc1scc(-c2ccccc2)[n+]1CC=C", "activity change, negative = cytotoxicity": "8.94% (inactive)"}
{"compound": "CC(=O)c1c(C)oc2ccc(NS(=O)(=O)c3ccc(C(=O)O)cc3)cc12", "activity change, negative = cytotoxicity": "12.6% (inactive)"}
{"compound": "Cc1cccc(OCC(=O)NCC(=O)N/N=C/c2ccc(N(C)C)cc2)c1", "activity change, negative = cytotoxicity": "0.638% (inactive)"}
{"compound": "CCCNC(=O)C[C@@H]1CC[C@@H]2[C@H](COC[C@H](O)CN2C(=O)c2cc(Cl)cc(Cl)c2)O1", "activity change, negative = cytotoxicity": "-2.38% (inactive)"}
{"compound": "COc1ccc(NC(=O)CN(C)C(=O)c2cc(C)oc2C)cc1", "activity change, negative = cytotoxicity": "4.74% (inactive)"}
{"compound": "Cn1nc(C(F)(F)F)c(C(=O)Nc2cccc(C(F)(F)F)c2)c1SCc1ccc(Cl)cc1", "Potency": "18.4 µM (active)"}
{"compound": "COCCN(CCOC)S(=O)(=O)c1ccc(/C(O)=C(\\C#N)c2nc3ccccc3[nH]2)cc1", "activity change, negative = cytotoxicity": "-17.6% (inactive)"}
{"compound": "Cc1cccc(-n2ccnc2SCC(=O)Nc2cc(C(F)(F)F)ccc2Cl)c1", "activity change, negative = cytotoxicity": "-2.14% (inactive)"}
{"compound": "CCN(CC(=O)Nc1ccc2c(c1)OCCO2)Cc1cc(=O)oc2cc(C)c(C)cc12", "Potency": "5.17 µM (active)"}
{"compound": "C=CCn1c(SCC(=O)NC(=O)Cc2ccccc2)nc2ccccc2c1=O", "activity change, negative = cytotoxicity": "0% (inactive)"}
{"compound": "C[C@H](CO)N1C[C@H](C)[C@@H](CN(C)Cc2ccc3c(c2)OCO3)OCc2cnnn2CCCC1=O", "activity change, negative = cytotoxicity": "25.2% (inactive)"}
{"compound": "CC(=O)NC(c1ccccc1)c1nc(-c2ccccc2C)cs1", "note": "(centres undefined)", "activity change, negative = cytotoxicity": "5.09% (inactive)"}
{"compound": "CN(C)C1=C2C=CC=CC2/C(=C2/C=Cc3ccccc32)C=C1", "note": "(centres undefined)", "activity change, negative = cytotoxicity": "6.11% (inactive)"}
{"compound": "Nc1nc2cc(Cl)ccc2n1N", "activity change, negative = cytotoxicity": "0.774% (inactive)"}
{"compound": "CCOC(=O)N1CCc2c(sc3c2C(=O)NC(c2ccccc2F)N3)C1", "note": "(centres undefined)", "activity change, negative = cytotoxicity": "-0.0929% (inactive)"}
{"compound": "COc1ccc(CCNC(=O)C2CCCN(Cc3nc(-c4cccc(Cl)c4)oc3C)C2)cc1OC", "note": "(centres undefined)", "Potency": "5.8 µM (active)"}
{"compound": "CC1(C(=O)NCc2ccco2)Cc2c(-c3ccc4c(c3)OCO4)ccnc2O1", "note": "(centres undefined)", "Potency": "2.59 µM (active)"}
{"compound": "O=C1CC[C@@H](C(=O)N2CSC[C@@H]2C(=O)Nc2ccc(C(F)(F)F)cc2)N1", "activity change, negative = cytotoxicity": "-0.952% (inactive)"}
{"compound": "S=C(NCC1COc2ccccc2O1)Nc1ccc(Br)cc1", "note": "(centres undefined)", "Potency": "23.1 µM (active)"}
{"compound": "CCc1nc2c(OCCOc3ccc(F)cc3)cccn2c1N(C)C(=O)c1ccccc1F", "activity change, negative = cytotoxicity": "-15.3% (inactive)"}
{"compound": "CCCSc1nc(NCc2ccco2)c2c3c(sc2n1)COC(C)(CC)C3", "note": "(centres undefined)", "Potency": "16.4 µM (active)"}
{"compound": "COc1cccc(CNc2nc3cc(-c4csc5ccccc45)sc3c(=O)n2C)c1", "activity change, negative = cytotoxicity": "1.56% (inactive)"}
{"compound": "O=C(Nc1ccc(S(=O)(=O)Nc2ncccn2)cc1)c1cncc(Br)c1", "activity change, negative = cytotoxicity": "0% (inactive)"}
{"compound": "CCOC(=O)CSc1nnc(-c2cccc(Br)c2)o1", "activity change, negative = cytotoxicity": "17.9% (inactive)"}
{"compound": "C=CCOc1cccc(C2C(C(=O)c3ccc(C)o3)=C(O)C(=O)N2CCN2CCOCC2)c1", "note": "(centres undefined)", "activity change, negative = cytotoxicity": "-32.9% (inactive)"}
{"compound": "Clc1ccc(-c2nnc(SCc3nc4ccccc4s3)o2)cc1", "activity change, negative = cytotoxicity": "-2.53% (inactive)"}
{"compound": "CCOC(=O)c1c(NC(=O)c2cc(-c3ccc(Cl)cc3)on2)sc2c1CCCC2", "activity change, negative = cytotoxicity": "6.22% (inactive)"}
{"compound": "CCN1CCN(CCNC(=O)c2ccc3c(c2)NC(=O)/C(=C\\c2cccc(Cl)c2)S3)CC1", "activity change, negative = cytotoxicity": "16.5% (inactive)"}
{"compound": "CCN(CC)C(=O)CN(c1cccc(OC)c1)S(=O)(=O)c1ccc(C)cc1", "activity change, negative = cytotoxicity": "-18.1% (inactive)"}
{"compound": "CC(C)(O)C#Cc1ccc(CNC[C@H]2O[C@@H](n3cnc4c(=O)[nH]c(N)nc43)[C@H](O)[C@@H]2O)s1", "activity change, negative = cytotoxicity": "8.09% (inactive)"}
{"compound": "Cc1c(C(=O)NC2CCCCC2)oc2ccccc12", "activity change, negative = cytotoxicity": "-17.7% (inactive)"}
{"compound": "Cc1cc2nc(C)n(CCCNC(=O)Nc3ccccc3)c2cc1C", "Potency": "23.1 µM (active)"}
{"compound": "COCCNC(=O)C1CCCN(Cc2ccccc2Cl)CC1", "note": "(centres undefined)", "activity change, negative = cytotoxicity": "6.18% (inactive)"}
{"compound": "O=C(Nc1ccc(Cl)cc1)c1csc([C@@H]2O[C@H](CO)[C@H](O)[C@H](O)[C@H]2O)n1", "activity change, negative = cytotoxicity": "1.61% (inactive)"}
{"compound": "COC(=O)c1ccc(C(=O)OC)c(NC(=S)N2CCCCC2)c1", "activity change, negative = cytotoxicity": "-24.1% (inactive)"}
{"compound": "O=C(Nc1ccccn1)C1CCN(S(=O)(=O)c2ccccc2)CC1", "Potency": "18.4 µM (active)"}
{"compound": "Cc1cn([C@H]2C[C@H](O)[C@@H](CNC(=O)[C@H](N)Cc3cccnc3)O2)c(=O)[nH]c1=O", "activity change, negative = cytotoxicity": "-5.22% (inactive)"}
{"compound": "COc1cccc(CNc2nc(NCc3cccs3)nc3ccsc23)c1", "activity change, negative = cytotoxicity": "-10.1% (inactive)"}
{"compound": "Cc1cccc(-n2c(N)c(C(=O)N3CCN(C)CC3)sc2=S)c1", "activity change, negative = cytotoxicity": "-2.49% (inactive)"}
{"compound": "OC[C@@H]1CN(Cc2ccc(F)cc2)C[C@H](n2cnc3c(NC4CCCC4)ncnc32)O1", "activity change, negative = cytotoxicity": "0.456% (inactive)"}
{"compound": "COc1cc(OC)c(/C=N/NC(=O)c2ccc([N+](=O)[O-])cc2)cc1Br", "activity change, negative = cytotoxicity": "8.39% (inactive)"}
{"compound": "COc1cc2c(cc1OC)CN(C(=O)c1cc(=O)c3ccccc3o1)CC2", "Potency": "2.91 µM (active)"}
{"compound": "CCn1c(SCC(=O)NCc2ccco2)nnc1-c1ccc(N)cc1", "activity change, negative = cytotoxicity": "0% (inactive)"}
{"compound": "COc1ccc(Nc2ncnc3ccc(Br)cc23)c(OC)c1", "activity change, negative = cytotoxicity": "0.531% (inactive)"}
{"compound": "CC1(C)SC2c3ccccc3C(=O)N2[C@@H]1C(=O)NCc1ccco1", "note": "(some centres undefined)", "activity change, negative = cytotoxicity": "3.48% (inactive)"}
{"compound": "CCOC(=O)N(C)c1c(CC)nc2c(OCc3ccccc3C(=O)OC)cccn12", "activity change, negative = cytotoxicity": "-2.06% (inactive)"}
